{"source": "PubChem BioAssay AID2717", "about": "(Broad Institute, 2010)", "note": "Out of some 300,000 compounds screened, about 3,200 (1.1%) were called active. For the sample, actives were picked, then their nearest neighbours and some compounds at random. A number with no mark means an inactive call. Rule as the data show it: active = inhibition above about 75%; inconclusive = no clear call, values can overlap the other calls; inactive = below that; tested in HMLE shEcad cells.", "data": [{"assay": "growth suppression of cancer stem-like cells – cell-based, luminescence, primary screen (AID 2717)", "settings": "cancer stem cell-like cells viability, at 7.5 µM, hits give high values", "values": [{"smiles": "CC(OC(=O)/C=C/c1ccccc1)C(=O)Nc1ccc(C(N)=O)cc1", "note": "(stereo not drawn)", "inhibition": "-9.55%"}, {"smiles": "O=c1ccc2c(-c3ccccc3S(=O)(=O)O)c3ccc(O)c(O)c3oc-2c1O", "inhibition": "25.4%"}, {"smiles": "O=C(Nc1cn(-c2ccccc2)nc1-c1ccccc1)c1ccccc1", "inhibition": "-3.4%"}, {"smiles": "CC(=O)Nc1ccc(SC[C@H](Cc2ccccc2)N2CC[C@@H](C)CCC2=O)cc1", "inhibition": "1.36%"}, {"smiles": "CN1CCN(c2ccc(S(=O)(=O)Nc3ccccc3)cc2[N+](=O)[O-])CC1", "inhibition": "49.9%"}, {"smiles": "S=c1[nH]nc(-c2cc(-c3ccccc3)n[nH]2)n1/N=C/c1c2ccccc2cc2ccccc12", "inhibition": "48%"}, {"smiles": "COc1ccc(/C=N/Nc2nc3ccccc3c(=O)[nH]2)cc1", "inhibition": "13%"}, {"smiles": "N#Cc1c(-c2ccccc2)nc(SCc2ccc([N+](=O)[O-])cc2)[nH]c1=O", "inhibition": "3.97%"}, {"smiles": "O=C(N/N=C/c1ccc(O)c2ccccc12)c1cccnc1", "inhibition": "8.51%"}, {"smiles": "CC(C)(C)OC(=O)NCCCCCNC(=O)c1[nH]cnc1C(=O)Nc1nccs1", "inhibition": "0.813%"}, {"smiles": "Cc1ccc(-c2csc(-c3c[nH]c4ccccc34)n2)cc1", "inhibition": "0.177%"}, {"smiles": "COc1ccc([C@H]2CC(=O)C=C(c3ccc(CO)cc3)C2)cc1", "inhibition": "-11%"}, {"smiles": "COc1ccc(C2(C)ON(c3ccccc3C(F)(F)F)C2=O)cc1", "note": "(stereo not drawn)", "inhibition": "6.61%"}, {"smiles": "O=C(N=C1SC2CS(=O)(=O)CC2N1c1ccccc1)c1ccccc1", "note": "(stereo not drawn)", "inhibition": "-9.26%"}, {"smiles": "CC(=O)Nc1ccc(NC(=O)COc2ncnc3ccccc23)cc1", "inhibition": "-6.11%"}, {"smiles": "CCN(CC)c1ccc(/C=N/NC(=O)CNC(=O)c2cccnc2)cc1", "inhibition": "-7.16%"}, {"smiles": "CC(=O)[C@@]12O[C@@H]1C[C@H]1[C@@H]3CC[C@H]4C[C@@H](O)CC[C@]4(C)[C@H]3CC[C@@]12C", "inhibition": "-0.101%"}, {"smiles": "CN(C(=O)CSc1cccc[n+]1[O-])C1CCCCC1", "inhibition": "-18.5%"}, {"smiles": "Cc1cc(NC(=O)CN2C(=O)NC(CC(C)C)C2=O)no1", "note": "(stereo not drawn)", "inhibition": "-1.14%"}, {"smiles": "COC(=O)C1=C(C)N(Cc2ccccc2)C(=NCCCOC(C)C)N[C@H]1c1ccccc1", "inhibition": "0.115%"}, {"smiles": "COc1ccccc1C1=CC(=O)CCC1", "inhibition": "-22.3%"}, {"smiles": "Cc1ccc(/C=N/NC(=O)COc2ccccc2-c2ccccc2)cc1", "inhibition": "114% (active)"}, {"smiles": "CCCc1cc(=O)[nH]c(SCC(=O)OCc2ccccc2)n1", "inhibition": "4.11%"}, {"smiles": "CCN(CC)CC(=O)c1c[nH]c2ccc(OC)cc12", "inhibition": "3.22%"}, {"smiles": "COc1ccc(C2(c3ccc(OC)cc3)NC(=O)N(CC(=O)Nc3cc(C)on3)C2=O)cc1", "inhibition": "-19.5%"}, {"smiles": "COc1ccccc1-c1sc2ccccc2c1C#CC1(O)CCCCC1", "inhibition": "105% (active)"}, {"smiles": "Cc1cc(C)cc(OCC(=O)OCC(=O)NC2CCCC2)c1", "inhibition": "7.95%"}, {"smiles": "NC(=O)Nc1ccc(C(=O)OCC(=O)NC2CCCc3ccccc32)cc1", "note": "(stereo not drawn)", "inhibition": "3.37%"}, {"smiles": "CC(=O)c1cccc(OCC(=O)OCC(=O)Nc2cc(S(=O)(=O)N3CCCCC3)ccc2C)c1", "inhibition": "2.55%"}, {"smiles": "O=C(OCC(=O)N1CCN(C(=O)c2ccco2)CC1)c1c(Cl)cccc1Cl", "inhibition": "-3.78%"}, {"smiles": "CCOC(=O)CCCCCC(=O)Nc1ccc2c(c1)CC(=O)N([C@@H](C)CO)C[C@H](C)[C@@H](CN(C)Cc1ccccc1)O2", "inhibition": "-7.75%"}, {"smiles": "Cc1c(CC(=O)NCCCCCC(=O)O)c(=O)oc2cc3occ(-c4ccccc4)c3cc12", "inhibition": "-4.15%"}, {"smiles": "CCN1CCN(C(c2cccnc2)c2cc(Cl)c3cccnc3c2O)CC1", "note": "(stereo not drawn)", "inhibition": "77.7% (active)"}, {"smiles": "CC1CC(=NNC(=O)C2COc3ccccc3O2)CC(C)(C)C1", "note": "(stereo not drawn)", "inhibition": "-9.31%"}, {"smiles": "Cc1cccc(-n2ncc(C#N)c2-n2cccc2)c1", "inhibition": "-10.4%"}, {"smiles": "Cc1cc(C)c(CN2CCN(C(=O)Cn3ccc(NC(=O)OCc4ccccc4)nc3=O)CC2)c(C)c1", "inhibition": "-17.4%"}, {"smiles": "CC1CCCCC12NC(=O)N(CC(=O)N1CCN(c3ccccc3)CC1)C2=O", "note": "(stereo not drawn)", "inhibition": "-3.2%"}, {"smiles": "O=C(CCCO)N/N=C/c1cc(Br)ccc1O", "inhibition": "-5.24%"}, {"smiles": "COc1ccc(/C=C/c2c(-c3cccc(C)c3)oc3ccc(-c4ccc5c(c4)OCO5)cc23)cc1", "inhibition": "-7.1%"}, {"smiles": "Oc1c(C=Nc2cccc3nsnc23)ccc2ccccc12", "inhibition": "87.2% (active)"}, {"smiles": "CC1=NN(c2ccc(Cl)c(C(=O)O)c2)C(=O)/C1=C/c1ccc(-c2ccccc2[N+](=O)[O-])o1", "inhibition": "12.7%"}, {"smiles": "Cc1cc(C(=O)OCC(=O)N2C(C)CCCC2C)c2ccccc2n1", "note": "(stereo not drawn)", "inhibition": "-3.37%"}, {"smiles": "Cc1cccc(NC(=O)c2ccc(S(=O)(=O)N(C)c3ccccc3)cc2)n1", "inhibition": "-22%"}, {"smiles": "CCc1c(C)sc(NC(=O)/C=C/c2ccc3c(c2)OCO3)c1C(=O)OC", "inhibition": "96.5% (active)"}, {"smiles": "N#CCCN(C(=O)COC(=O)c1ccc2c(c1)OCCO2)c1ccccc1", "inhibition": "-4.1%"}, {"smiles": "COc1cccc(C2=CC(=O)C[C@H](c3ccc(OC)c(OC)c3)C2)c1", "inhibition": "-9.08%"}, {"smiles": "S=c1[nH]nc(-c2cccnc2)n1/N=C/C(Cl)=C\\c1ccccc1", "inhibition": "8.61%"}, {"smiles": "COc1ccc2[nH]c(=S)cc(C)c2c1", "inhibition": "-16.3%"}, {"smiles": "COc1cccc(NC(=O)CSc2nnc(C3CCCCC3)n2N)c1", "inhibition": "-6.52%"}, {"smiles": "CC(C)N(C(=O)c1ccc(-c2ccccc2F)cc1)C(C)C", "inhibition": "-3.5%"}, {"smiles": "Cc1cccc(N2CCN(C(=O)COCc3cc(-c4ccc5c(c4)OCO5)on3)CC2)c1C", "inhibition": "121% (active)"}, {"smiles": "O=c1c2ccccc2nc2n1C1(CCCCC1)Cc1ccccc1-2", "inhibition": "76.3% (active)"}, {"smiles": "O=C(c1ccc(S(=O)(=O)NCc2ccco2)cc1)N1CCN(c2ccccc2)CC1", "inhibition": "-16.3%"}, {"smiles": "CCN1/C(=C/c2ccc3ccc(C)cc3[n+]2CC)Sc2ccccc21", "inhibition": "17.6%"}, {"smiles": "O=C(CCNC(=O)c1ccc(Cl)cc1)NC1CCCc2ccccc21", "note": "(stereo not drawn)", "inhibition": "27%"}, {"smiles": "CC(OC(=O)c1c(F)cccc1F)C(=O)NCCC1=CCCCC1", "note": "(stereo not drawn)", "inhibition": "-17.6%"}, {"smiles": "Oc1ccc(Br)cc1/C=N/Nc1ccccn1", "inhibition": "101% (active)"}, {"smiles": "CC(NC(=O)COC(=O)c1ccc2ccccc2n1)c1ccccc1", "note": "(stereo not drawn)", "inhibition": "2.66%"}, {"smiles": "Cc1cccc(NC(=O)c2sc(-c3ccccc3)nc2-c2ccc([N+](=O)[O-])cc2)c1", "inhibition": "12.3%"}, {"smiles": "O=C(O)CC1=C(Nc2ccccc2)C(=O)N(c2ccccc2)C1c1ccc(Cl)cc1", "note": "(stereo not drawn)", "inhibition": "9.27%"}, {"smiles": "CS(=O)(=O)c1ccc(C(=O)NNC(=O)c2cccs2)cc1", "inhibition": "-0.179%"}, {"smiles": "Cc1ccc(NC(=O)c2ccc(Cl)nc2)cc1S(=O)(=O)N1CCOCC1", "inhibition": "33.6%"}, {"smiles": "O=C(OCC(=O)c1cccs1)C1=COCCO1", "inhibition": "-0.0949%"}, {"smiles": "CC[C@]1(O)C[C@@H]2CN(CCc3c([nH]c4ccccc34)[C@@](C(=O)OC)(c3cc4c(cc3OC)N(C)[C@H]3[C@@](O)(C(=O)OC)[C@H](OC(C)=O)[C@]5(CC)C=CCN6CC[C@]43[C@@H]65)C2)C1", "inhibition": "80.5% (active)"}, {"smiles": "COc1ccc(NC(=O)COC(=O)c2ccc(NS(=O)(=O)/C=C/c3ccccc3)cc2)cc1", "inhibition": "-2.32%"}, {"smiles": "COc1ccc(-c2csc(-c3cccs3)n2)cc1OC", "inhibition": "11.3%"}, {"smiles": "O=C(COC(=O)CN1C(=O)C2CCCCC2C1=O)Nc1ccc(F)c(F)c1F", "note": "(stereo not drawn)", "inhibition": "-26.6%"}, {"smiles": "COc1ccc2sc(-c3ccccc3OC)c(-c3ccc(OCCN4CCCC4)cc3)c2c1", "inhibition": "105% (active)"}, {"smiles": "CC(=O)Nc1ccc(Nc2c3ccccc3nc3ccccc23)cc1", "inhibition": "85.3% (active)"}, {"smiles": "C/C(N)=C(/C#N)C(=O)COC(=O)c1cc(-c2ccccc2)nc2ccc(Br)cc12", "inhibition": "-0.788%"}, {"smiles": "Cc1[nH]n(-c2ccccc2)c(=O)c1/C=N/NC(=O)c1ccoc1C", "inhibition": "35.2%"}, {"smiles": "CC(C)Cn1c(N)c(C(=O)NCc2cccs2)c2nc3ccccc3nc21", "inhibition": "116% (active)"}, {"smiles": "Oc1c(Cl)cc(Cl)c(Cl)c1Cc1c(O)c(Cl)cc(Cl)c1Cl", "inhibition": "99.3% (active)"}, {"smiles": "COC(=O)CSc1ncnc2c1cnn2-c1ccc(C)cc1C", "inhibition": "8.04%"}, {"smiles": "COc1ccc2sc(-c3ccc(N(C)C)cc3)c(C#CCO)c2c1", "inhibition": "113% (active)"}, {"smiles": "O=C(COC(=O)c1ccccc1C(=O)N1CCN(c2ccccc2)CC1)NCc1ccccc1", "inhibition": "-12.2%"}, {"smiles": "Cc1ccc(-n2[nH]c(C)c(/C=N/N3C(=O)c4cccc5cccc(c45)C3=O)c2=O)cc1", "inhibition": "24.4%"}, {"smiles": "COc1ccc(NC(=O)Nc2ccc3c(c2)C(=O)N([C@H](C)CO)C[C@H](C)[C@@H](CN(C)C(=O)Nc2ccc4c(c2)OCO4)O3)cc1", "inhibition": "-11%"}, {"smiles": "CCCN(CC1CC1)C(=O)COC(=O)c1ccc(C)cc1O", "inhibition": "-16%"}, {"smiles": "CN1CCN(C2Cc3ccc(Cl)cc3Sc3ccc(F)cc32)CC1", "note": "(stereo not drawn)", "inhibition": "101% (active)"}, {"smiles": "O=C1C=C(c2ccnc3cc(Cl)ccc23)C[C@@H](c2ccc3c(c2)OCO3)C1", "inhibition": "6.37%"}, {"smiles": "CCCC(CNC(=O)COC(=O)C1=NNC(=O)CC1)c1ccc(Cl)cc1Cl", "note": "(stereo not drawn)", "inhibition": "-14.7%"}, {"smiles": "CCN(C(=O)CSc1cccc[n+]1[O-])c1ccccc1", "inhibition": "7%"}, {"smiles": "O=C(NCc1ccc2c(c1)OCO2)c1cc([N+](=O)[O-])ccc1N1CCOCC1", "inhibition": "46.4%"}, {"smiles": "O=C(COc1ccc(Br)cc1F)NCC1(N2CCCCC2)CCCCC1", "inhibition": "1.3%"}, {"smiles": "C=C(C)COc1ccc(-c2n[nH]c(C)c2-c2ccccc2OC)c(O)c1", "inhibition": "102% (active)"}, {"smiles": "O=C1C=C(c2cc(C(F)(F)F)cc(C(F)(F)F)c2)C[C@@H](c2ccc3c(c2)OCO3)C1", "inhibition": "34.8%"}, {"smiles": "CN(C)c1nc(Nc2ccc(Cl)c(Cl)c2)nc(N(C)C)n1", "inhibition": "-14.7%"}, {"smiles": "O=C(NCCC1=CCCCC1)c1ccc(-n2cncn2)cc1", "inhibition": "-10.8%"}, {"smiles": "COc1ccccc1N1CCN(C(=O)CSc2nnc(-c3ccoc3C)o2)CC1", "inhibition": "-0.373%"}, {"smiles": "Cc1cc(N=Nc2ccc3ccccc3c2)ccc1O", "inhibition": "112% (active)"}, {"smiles": "NC(=O)NC(=O)CSc1nc2cc([N+](=O)[O-])ccc2n1-c1cccc(C(F)(F)F)c1", "inhibition": "84.3% (active)"}, {"smiles": "CC(C)(C)C(=O)NC(NC(=S)Nc1ccc(S(N)(=O)=O)cc1)C(Cl)(Cl)Cl", "note": "(stereo not drawn)", "inhibition": "-4.65%"}]}]}
